An excerpt weighted towards active compounds, which were near 2.4% of everything screened.
D2 ag-1 = activates the human D2 dopamine receptor; activation, % (no concentration beside the values); AID 624465; DiscoveRx PathHunter D2 beta-arrestin, luminescence, 90 min; 100% = 57 uM dopamine signal; P14416; 360,000 tested, 0.084% active; in the data active = activation above about 40%; inconclusive = between about 15% and that limit
Target sequence (P14416 whole entry, looked up): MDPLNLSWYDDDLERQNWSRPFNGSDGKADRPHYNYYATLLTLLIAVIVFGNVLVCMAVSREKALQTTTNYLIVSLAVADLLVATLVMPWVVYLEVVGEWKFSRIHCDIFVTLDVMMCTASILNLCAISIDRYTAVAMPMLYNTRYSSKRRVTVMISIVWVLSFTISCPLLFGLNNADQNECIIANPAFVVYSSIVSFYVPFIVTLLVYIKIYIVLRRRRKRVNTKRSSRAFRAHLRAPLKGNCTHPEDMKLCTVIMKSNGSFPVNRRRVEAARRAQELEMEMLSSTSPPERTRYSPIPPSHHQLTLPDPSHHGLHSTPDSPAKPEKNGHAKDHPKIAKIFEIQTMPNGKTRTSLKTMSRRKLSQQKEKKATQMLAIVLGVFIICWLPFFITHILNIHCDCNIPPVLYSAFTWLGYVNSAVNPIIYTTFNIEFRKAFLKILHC
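DiscoveRx PathHunter D2 beta-arrestin cells (2,100/well) attached overnight, then compound-stimulated 90 min at 37 C in HBSS/10 mM HEPES/0.1% Tween-20 buffer; beta-galactosidase complementation read by luminescence after 1 h at ambient temperature. Dopamine 57 uM final (EC100) as control.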
B2AR arrestin = beta2AR (human) beta-arrestin recruitment activity | P07550 | beta-arrestin recruitment to beta2AR, cell-based reporter | Potency, µM (top dose mostly 46.1 µM), without a hit: at the highest dose activation, usual class: activators | 330,000 tested, 0.02% active | AID 492947; active = well fitted activation curve with a large enough effect; inconclusive = small, poorly fitted or top-dose-only effect;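 note: potency is the fitted concentration of half-maximal effect; 0% = DMSO controls and full agonism = EC100 isoproterenol or metaproterenol; nearly all actives have a fitted effect of over 65% in size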
D2 PAM-1 = human D2 receptor positive allosteric modulation. potentiation, % (concentration not given with the values). 360,000 tested, 0.23% active. AID 624464. DiscoveRx D2 beta-arrestin cells, luminescence, 90 min; 100% = 57 uM dopamine signal; in the data active = potentiation above about 50%; inconclusive = mostly about 30% to 49%
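D2 cells co-treated with compound plus 50 nM dopamine (EC20) for 90 min at 37 deg C to detect potentiation. Beta-arrestin recruitment was read as enzyme-fragment luminescence after 1 h at ambient temperature. Full response was set by 57 uM dopamine.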
D2 antagonist = antagonists of human D2 dopamine receptor; P14416; HEK293 TREx D2 cells, calcium flux, dopamine EC80; inhibition, % at 10 µM; 340,000 tested, 2% active; AID 485344; in the data active = inhibition above about 30%; inactive = below that, where a call was filed; note: 0% is about no effect
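Tetracycline-induced HEK293 T-REx cells expressing D2 force-coupled to calcium signalling were dye-loaded, exposed to compound for 180 s, then challenged with an EC80 of dopamine; calcium flux was followed kinetically for a further 180 s.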
D2 ag-2 = D2 dopamine receptor (human) agonism | activation, % at 2 µM | HEK293 T-REx D2 cells, calcium flux agonist mode | P14416 | 340,000 tested, 0.53% active | AID 485358;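 active = activation over 3 SD above normal in the single-dose calcium agonist read, cut at about 30% in these data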; note: 0% is about no effect
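HEK293 Trex D2 cells, tetracycline-induced, o/n 30 C 5% CO2; no-wash Ca dye, RT 30–90 min; 10-cycle baseline, 23 nl cpd added, kinetic Ca read 180 s; agonist hits = positive Ca response.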
D2 PAM-2 = positive allosteric modulators of human D2 dopamine receptor | potentiation, % at 10 µM | HEK293 T-REx D2, calcium flux, EC20 dopamine potentiation | 340,000 tested, 0.34% active;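 active = potentiation over 3 SD above the plate norm, cut at about 30% in these data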; note: 0% is about no effect
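Tetracycline-induced HEK293 T-REx cells force-coupled to calcium signalling expressed D2; compounds were pin-added after a 10 s baseline, read kinetically 180 s, then an EC20 dopamine challenge followed with a further 180 s calcium read.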
Active calls of the source: *; ? = inconclusive; . = no result shown.

SMILES	D2 ag-1	B2AR arrestin	D2 PAM-1	D2 antagonist	D2 ag-2	D2 PAM-2
CCN1/C(=C/c2ccc3cc(C)ccc3[n+]2CC)Sc2ccccc21	0	0%	-9	5	36*	10
C#Cc1ccc([C@@H]2C=C(C(=O)NC3CC3)O[C@H](OCc3ccc(CO)cc3)C2)cc1	1	.	2	.	.	.
COc1ccc(C2=NOC(C)(c3nnc(Cc4ccccc4)o3)C2)cc1 (stereo not drawn)	0	.	-2	.	.	.
CC(=O)N1CCc2cc(C(=O)CN3CCN(c4cccc(Cl)c4)CC3)ccc21	10	0%	-13	73*	54*	-16
CCN(CC)S(=O)(=O)c1ccc(C)c(NC(=O)CSc2nc3ccccc3[nH]2)c1	-1	-4%	-21	.	.	-11
COc1ccc(-c2nc(CS(=O)(=O)CC(=O)NCc3cccc(F)c3)c(C)o2)cc1	-5	0%	-4	54*	0	-6
COc1ccc2ccccc2c1-c1sc(Nc2ccccc2)n[n+]1-c1ccc(F)cc1	-6	-1%	-31	32*	1	-8
COc1ccc(NS(=O)(=O)c2coc(C(N)=O)c2)cc1Cl	4	0%	0	31*	1	-2
Cc1ccc(/C=N/NC(=O)c2ccc(N(C)S(=O)(=O)c3ccccc3)cc2)cc1	1	0%	-7	48*	0	-5
CC1CN(CCOc2ccccc2-c2ccccc2)CC(C)O1 (stereo not drawn)	-6	-1%	-25	71*	0	-17
C=CCN1C(=O)/C(=C\C=C2\N(C)c3ccccc3C2(C)C)SC1=S	-3	-1%	-2	5	22	-14
CCOC(=O)c1c(C)[nH]c(C(=O)COC(=O)c2c(CC)noc2C)c1C	0	0%	-4	7	0	-4
CCc1ccc(NC(=O)c2cnn3ccccc23)cc1	-4	0%	-11	42*	-1	-1
Cc1nc2ccccn2c1/C(O)=C1\C(=O)C(=O)N(CCN2CCOCC2)C1c1cccnc1 (stereo not drawn)	-3	-1%	-10	15	-1	-2
CC(=O)Nc1ccc(SCCN2CC[C@@H](O)CCC2=O)cc1	-2	0%	0	-11	0	19
COc1ccccc1C1(CCNC(C)c2cccs2)CCOC(C(C)C)C1 (stereo not drawn)	2	0%	-10	14	1	-8
CCc1cc2c(=O)c(-c3cscn3)coc2c(CN(C)C)c1O	4	0%	10	10	0	.
CCCCCCn1c(COc2ccccc2F)nnc1SCC(=O)c1c(N)n(C)c(=O)n(C)c1=O	.	-1%	.	-7	-1	32*
N#CCCCSc1ncccc1-c1nc2ccccc2[nH]1	0	-1%	1	-6	0	4
COc1ccc2[nH]c(=O)c(-c3nnn(-c4ccc(F)cc4)n3)cc2c1	-4	.	-45	.	.	.
CCOC(=O)C1CCN(S(=O)(=O)CCNC(=O)c2ccc(F)cc2)CC1	2	0%	5	30*	0	28
OC(COc1ccccc1Cl)CN1CCN(CC(O)COc2ccccc2Cl)CC1 (stereo not drawn)	0	0%	-44	70*	3	-16
O=C(C1=COCCO1)N1CCN(S(=O)(=O)c2cccc(Br)c2)CC1	-1	-3%	-1	.	.	18
O=C(COc1ccccc1F)Nc1ccc(-c2nc3ccccc3s2)cc1	.	0%	.	.	0	-10
COc1ccc(-c2nc(S(=O)(=O)c3ccc(C)cc3)c(N3CCCCC3)o2)cc1	.	.	.	.	0	.
SMILES	D2 ag-1	B2AR arrestin	D2 PAM-1	D2 antagonist	D2 ag-2	D2 PAM-2
Cc1ccsc1C(=O)NNC(=O)c1csc(N2CCOCC2)n1	-8	0%	-11	32*	1	-8
CCn1c(C(=O)NCCc2ccc(OC)c(OC)c2)cc2sc(Cl)cc21	.	.	.	.	1	-12
N#CC1(NC(=O)CN2C(=O)NC3(CCCCCC3)C2=O)CCCCC1	-3	-1%	-4	-3	-1	1
Cc1nnc(SCc2cc(=O)oc3cc(O)ccc23)n1Cc1ccccc1	0	-1%	-5	30*	0	5
Cc1ccc(S(=O)(=O)N(C)C)cc1NC(=O)Nc1ccccc1	-1	-1%	-24	84*	-3	-24
CC(NC(=O)c1ccco1)C(=O)N1CCN(C(c2ccccc2)c2ccccc2)CC1 (stereo not drawn)	-3	-3%	57*	5	-1	3
O=C(c1cccc(C(=O)N2CCN(c3ccccc3F)CC2)c1)N1CCN(c2ccccc2F)CC1	-1	0%	-15	5	-1	5
O=C(CSc1n[nH]c(=O)n1C1CC1)NCc1ccccc1	-3	-2%	1	-8	-1	-1
O=[N+]([O-])c1ncccc1OCc1ccccc1Br	-4	-1%	-5	34*	-1	-11
CSCCC(NC(=O)c1ccco1)C(=O)O (stereo not drawn)	-2	0%	-6	-12	1	31*
COc1ccc(-n2c(SCC(=O)N3CCOCC3)nc(O)c(Cc3ccccc3)c2=O)cc1	-3	0%	-10	43*	1	-3
CC(C)C(=O)NCCSc1c[nH]c2ccccc12	-1	0%	-3	31*	0	7
CN1CCN(c2oc(-c3ccccc3)nc2S(=O)(=O)c2ccc(Br)cc2)CC1	-4	0%	-28	31*	0	-25
CC(C)C(=O)NC(=S)/C=C1/N(C)c2ccccc2C1(C)C	-3	3%	-11	-2	0	-3
COc1ccc(NC(=O)c2ccc(S(=O)(=O)NCc3cccnc3)cc2)cc1	11	-1%	-9	24	0	-4
CSc1ccccc1NC(=O)CSc1n[nH]c(C)c1[N+](=O)[O-]	-2	0%	-6	41*	0	0
CC(C)C(=O)NNC(=O)CN1CCN(c2nc(-c3ccccc3)cs2)CC1	-3	0%	-2	-1	2	3
N#CC1=C(N)OC2=C(CCC/C2=C/c2ccoc2)C1c1ccoc1 (stereo not drawn)	.	0%	.	-5	2	5
C=CCN(C(=O)OC(C)(C)C)S(=O)(=O)NCc1ccccc1	-2	0%	-7	12	0	15
CC(C)N1CCc2c(sc(NC(=O)CCS(=O)(=O)c3ccccc3)c2C#N)C1	-4	6%	-3	34*	0	9
CC1CCN(CCCNC(=O)c2coc3nc4ccccc4nc23)CC1	-3	-1%	-24	.	.	.
C/C(=N/NC(=O)c1ccc(Cn2cccn2)o1)c1cccc(NC(=O)c2ccncc2)c1	-2	-1%	-7	0	-1	-24

Assay outcomes (PubChem)
